Results filed as inconclusive are left out. Activity calls are given as the source filed them. Rule for the calls: active = hit-call score of the fitted dose curve at least 0.9, where 1 is the maximum; inconclusive = response in the unintended direction; inactive = score below 0.9.
Each compound was assayed against human Vitamin D Receptor (VDR), VDR (gene 7421) (UniProt P11473) (assay: ATG_VDR_TRANS: Attagene TRANS-FACTORIAL HepG2 Assay for human Vitamin D Receptor (VDR) (AID 2283022)).
Procedure, shortened: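 Transactivation by an exogenous VDR-Gal4 chimera in transiently transfected HepG2 cells was measured as reporter transcript level 24 hours after chemical treatment. RT-PCR products were analysed by capillary electrophoresis and fitted in the positive direction relative to DMSO.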

human Vitamin D Receptor (VDR), VDR (gene 7421), sequence (P11473 whole entry, looked up, the tested form may be a part): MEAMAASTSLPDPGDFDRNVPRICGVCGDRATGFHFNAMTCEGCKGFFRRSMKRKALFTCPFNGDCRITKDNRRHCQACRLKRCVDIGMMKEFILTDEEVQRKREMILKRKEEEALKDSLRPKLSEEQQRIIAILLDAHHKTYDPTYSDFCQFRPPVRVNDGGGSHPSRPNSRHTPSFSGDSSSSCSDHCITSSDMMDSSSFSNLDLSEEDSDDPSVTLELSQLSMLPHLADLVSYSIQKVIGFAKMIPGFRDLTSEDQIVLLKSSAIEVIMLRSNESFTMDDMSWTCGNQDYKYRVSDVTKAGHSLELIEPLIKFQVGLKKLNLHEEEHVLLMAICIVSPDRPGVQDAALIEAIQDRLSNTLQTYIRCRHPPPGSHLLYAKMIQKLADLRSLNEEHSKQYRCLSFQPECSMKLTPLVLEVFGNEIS

outcome, inactive:
Cc1ccc(S(=O)(=O)O)cc1, C=CC(=O)OCC(CO)(COCC(COC(=O)C=C)(COC(=O)C=C)COC(=O)C=C)COC(=O)C=C, O=C(O)CN(CCCN(CC(=O)O)CC(=O)O)CC(=O)O, CC=O, Cn1sccc1=O, Cc1cc(=O)oc2cc(O)ccc12, NNc1nc(-c2ccc([N+](=O)[O-])cc2)cs1, NC(C(F)(F)F)C(F)(F)F
